Experimental data from PubChem BioAssay (NCATS).
Records with an inconclusive call do not appear. Where a call stands in place of a potency, no number is given. Activity calls are given as the source filed them. The call rests on the fitted dose curve; in most records, active means well fitted curve in the direction sought with a large enough effect; inconclusive means small, poorly fitted or top-dose-only effect, or another doubt; inactive means no such curve, though single readings can be large; an effect the other way counts as inactive or inconclusive.

Key:
[1] = Confirmation and Secondary Assay for Modulators of Hemoglobin Beta Chain Splicing at IVS2 654 locus (AID 910); details: HeLa EGFP-654 splicing reporter, GFP fluorescence, 48 h; series mostly up to 38.3 µM;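 further: per-well total GFP intensity by laser scanning cytometry after 2-day treatment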
Method in brief: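 HeLa cells stably carrying EGFP interrupted by mutant beta-globin IVS2-654 intron (CMV-driven) were treated with compound for 2 days at 37C; corrected splicing was scored as total peak GFP intensity per well (488 nm excitation, 500-520 nm emission).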

ATS95 = experiment: qHTS profiling for inhibitors of Plasmodium falciparum proliferation (AID 504749); further: nearly all actives have a fitted effect of over 60% in size; further: potency means the concentration at half of the fitted maximal effect; details: P. falciparum in erythrocytes, SYBR Green DNA, 72 h; series mostly up to 28.7 µM
Method in brief: (§1)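 P. falciparum-infected erythrocytes (0.3% parasitemia, 2.5% hematocrit final) were exposed to compounds for 72 h at 37 C in 5% CO2, then lysed with SYBR Green buffer overnight at room temperature; parasite DNA fluorescence was normalized to artemisinin and DMSO controls.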

CP201 = experiment: as above; details: P. falciparum in erythrocytes, SYBR Green DNA, 72 h; series mostly up to 28.7 µM
Method in brief: as §1

CP215 = experiment: as above; details: P. falciparum in erythrocytes, SYBR Green DNA, 72 h; series mostly up to 28.7 µM
Method in brief: as §1

CP262 = experiment: as above; details: P. falciparum in erythrocytes, SYBR Green DNA, 72 h; series mostly up to 28.7 µM
Method in brief: as §1

CP266 = experiment: as above; details: P. falciparum in erythrocytes, SYBR Green DNA, 72 h; series mostly up to 28.7 µM
Method in brief: as §1

CP268 = experiment: as above; details: P. falciparum in erythrocytes, SYBR Green DNA, 72 h; series mostly up to 28.7 µM
Method in brief: as §1

CP269 = experiment: as above; details: P. falciparum in erythrocytes, SYBR Green DNA, 72 h; series mostly up to 28.7 µM
Method in brief: as §1

CP291 = experiment: as above; details: P. falciparum in erythrocytes, SYBR Green DNA, 72 h; series mostly up to 28.7 µM
Method in brief: as §1

CP297 = experiment: as above; details: P. falciparum in erythrocytes, SYBR Green DNA, 72 h; series mostly up to 28.7 µM
Method in brief: as §1

CP305 = experiment: as above; details: P. falciparum in erythrocytes, SYBR Green DNA, 72 h; series mostly up to 28.7 µM
Method in brief: as §1

CP325 = experiment: as above; details: P. falciparum in erythrocytes, SYBR Green DNA, 72 h; series mostly up to 28.7 µM
Method in brief: as §1

CP335 = experiment: as above; details: P. falciparum in erythrocytes, SYBR Green DNA, 72 h; series mostly up to 28.7 µM
Method in brief: as §1

DIV17 = experiment: as above; details: P. falciparum in erythrocytes, SYBR Green DNA, 72 h; series mostly up to 28.7 µM
Method in brief: as §1

FAB9 = experiment: as above; details: P. falciparum in erythrocytes, SYBR Green DNA, 72 h; series mostly up to 28.7 µM
Method in brief: as §1

GB4 = experiment: as above; details: P. falciparum in erythrocytes, SYBR Green DNA, 72 h; series mostly up to 28.7 µM
Method in brief: as §1

JCK = experiment: as above; details: P. falciparum in erythrocytes, SYBR Green DNA, 72 h; series mostly up to 28.7 µM
Method in brief: as §1

P94_40 = experiment: as above; details: P. falciparum in erythrocytes, SYBR Green DNA, 72 h; series mostly up to 28.7 µM
Method in brief: as §1

PAD = experiment: as above; details: P. falciparum in erythrocytes, SYBR Green DNA, 72 h; series mostly up to 28.7 µM
Method in brief: as §1

TAB109 = experiment: as above; details: P. falciparum in erythrocytes, SYBR Green DNA, 72 h; series mostly up to 28.7 µM
Method in brief: as §1

SMILES	outcome [1]	Potency (ATS95)	Potency (CP201)	Potency (CP215)	Potency (CP262)	Potency (CP266)	Potency (CP268)	Potency (CP269)	Potency (CP291)	Potency (CP297)	Potency (CP305)	Potency (CP325)	Potency (CP335)	Potency (DIV17)	Potency (FAB9)	Potency (GB4)	Potency (JCK)	Potency (P94_40)	Potency (PAD)	Potency (TAB109)
CN(C)c1ccc(-c2nc(Nc3ccncc3)c3ccccc3n2)cc1	inactive	–	–	–	–	–	–	–	–	–	–	–	–	–	–	–	–	–	–	–
O=C(O)[C@@H](O)[C@@H](O)[C@H](O)C(=O)CO	–	inactive	inactive	inactive	inactive	inactive	inactive	inactive	inactive	inactive	inactive	inactive	inactive	inactive	inactive	inactive	inactive	inactive	inactive	inactive
COc1ccccc1-c1ccc2ncnc(NCc3cccnc3)c2c1	inactive	–	–	–	–	–	–	–	–	–	–	–	–	–	–	–	–	–	–	–
CC(C)(C)c1ccc(CN2CCN([C@H](c3ccccc3)c3ccc(Cl)cc3)CC2)cc1	–	–	–	–	–	–	–	–	–	–	–	–	3.38 µM (active)	–	–	15.1 µM (active)	–	7.94 µM (active)	–	–
Cc1onc(-c2c(F)cccc2Cl)c1C(=O)N[C@@H]1C(=O)N2[C@H]1SC(C)(C)[C@H]2C(=O)O	–	inactive	inactive	inactive	–	inactive	inactive	inactive	inactive	inactive	inactive	inactive	–	inactive	inactive	inactive	inactive	inactive	inactive	inactive
CC1(C)S[C@@H]2[C@H](NC(=O)Cc3ccccc3)C(=O)N2[C@@H]1C(=O)O	–	inactive	inactive	inactive	inactive	inactive	inactive	inactive	inactive	inactive	inactive	inactive	inactive	inactive	inactive	inactive	inactive	inactive	inactive	inactive
C[C@H](CCC(=O)O)[C@H]1CC[C@@H]2[C@H]3[C@@H](C[C@@H](O)[C@]21C)[C@]1(C)CC[C@H](O)C[C@@H]1C[C@@H]3O	–	–	inactive	–	inactive	inactive	inactive	inactive	inactive	inactive	inactive	inactive	inactive	inactive	inactive	–	inactive	–	inactive	inactive
